D2 PAM-1: human D2 receptor positive allosteric modulation. P14416. DiscoveRx D2 beta-arrestin cells, luminescence, 90 min; 100% = 57 uM dopamine signal. potentiation, % (test concentration not listed). 360,000 compounds, 0.23% hits; in the data active means potentiation above about 50%; inconclusive means mostly about 30% to 49%
Target sequence (P14416 whole entry, looked up): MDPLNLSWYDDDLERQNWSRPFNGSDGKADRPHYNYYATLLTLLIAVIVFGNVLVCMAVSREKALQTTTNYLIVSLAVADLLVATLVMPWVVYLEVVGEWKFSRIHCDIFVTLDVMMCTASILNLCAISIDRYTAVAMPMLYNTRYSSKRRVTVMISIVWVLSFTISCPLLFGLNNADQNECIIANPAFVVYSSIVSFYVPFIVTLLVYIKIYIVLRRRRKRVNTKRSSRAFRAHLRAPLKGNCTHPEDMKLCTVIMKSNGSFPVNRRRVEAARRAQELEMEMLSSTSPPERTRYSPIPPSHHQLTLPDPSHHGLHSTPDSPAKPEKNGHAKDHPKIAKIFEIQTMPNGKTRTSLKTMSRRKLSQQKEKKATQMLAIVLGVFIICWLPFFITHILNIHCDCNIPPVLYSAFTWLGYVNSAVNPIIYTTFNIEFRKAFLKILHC
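D2 cells co-treated with compound plus 50 nM dopamine (EC20) for 90 min at 37 deg C to detect potentiation. Beta-arrestin recruitment was read as enzyme-fragment luminescence after 1 h at ambient temperature. Full response was set by 57 uM dopamine.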
D2 ag-1: agonists of human D2 dopamine receptor; P14416; HEK293 T-REx D2 cells, calcium flux agonist mode; activation, % at 2 µM; 340,000 compounds, 0.53% hits; AID 485358;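 active means activation over 3 SD above normal in the single-dose calcium agonist read, cut at about 30% in these data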; further: 0% is about no effect
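Tetracycline-induced HEK293 T-REx cells with force-coupled D2 receptor, plated overnight at 30 C, loaded with no-wash calcium dye. After a 10 s baseline, compound was pin-added and calcium flux read kinetically for 180 s; calcium rises flagged agonists.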
D2 antagonist: D2 dopamine receptor (human) antagonism; P14416; HEK293 TREx D2 cells, calcium flux, dopamine EC80; inhibition, % at 10 µM; 340,000 compounds, 2% hits; AID 485344; in the data active means inhibition above about 30%; inactive means below that, where a call was filed; further: 0% is about no effect
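Dopamine at EC80 is the agonist stimulus; test compounds precede it by 180 s. Calcium flux read kinetically in a force-coupled, inducible HEK293 T-REx D2 cell line.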
D2 ag-2: activates the human D2 dopamine receptor | P14416 | 360,000 compounds, 0.084% hits | DiscoveRx PathHunter D2 beta-arrestin, luminescence, 90 min; 100% = 57 uM dopamine signal | activation, % (concentration not given with the values); in the data active means activation above about 40%; inconclusive means between about 15% and that limit
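DiscoveRx PathHunter D2 beta-arrestin cells (2,100/well) attached overnight, then compound-stimulated 90 min at 37 C in HBSS/10 mM HEPES/0.1% Tween-20 buffer; beta-galactosidase complementation read by luminescence after 1 h at ambient temperature. Dopamine 57 uM final (EC100) as control.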
D2 PAM-2: D2 dopamine receptor (human) potentiation. HEK293 T-REx D2, calcium flux, EC20 dopamine potentiation. potentiation, % at 10 µM. 340,000 compounds, 0.34% hits. AID 485347;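 active means potentiation over 3 SD above the plate norm, cut at about 30% in these data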; further: 0% is about no effect
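Using a no-wash calcium dye in inducible, force-coupled HEK293 Trex cells expressing D2, we tracked fluorescence each second for 180 s after compound, then for 180 s after EC20 dopamine to detect augmented signalling.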
D3 arrestin ag: activates human D3 dopamine receptor beta-arrestin recruitment; shares compounds with D2 ag-1; DiscoveRx D3 beta-arrestin cells, luminescence, 90 min; Potency, µM (series often up to 76.9 µM), for the others: top-dose activation, hits mostly activators; 2,300 compounds, 4% hits; AID 720506;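 further: potency means the concentration at half of the fitted maximal effect; 100% = dopamine control response; nearly all actives have a fitted effect of over 70% in size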
D2 ag-3: D2 receptor agonism, beta-arrestin counterscreen; shares compounds with D2 ag-1; DiscoveRx PathHunter D2 beta-arrestin, luminescence, 90 min; response scale: percent relative to full dopamine signal; Potency, µM (top dose mostly 76.9 µM), inactives show top-dose activation, most hits filed as activators; 2,300 compounds, 5.9% hits; further: potency means the concentration at half of the fitted maximal effect; % of control where 0% means no effect; nearly all actives have a fitted effect of over 70% in size
* = called active by the depositor; ? = inconclusive; . = no result given. Shown are actives, neighbours in structure and some others; about 2.4% of the full set was active somewhere. Unless noted, the call rests on the fitted dose curve; in most records, active means well fitted activation curve with a large enough effect; inconclusive means small, poorly fitted or top-dose-only effect; inactive means flat fitted curve, though single readings scatter.

SMILES	D2 PAM-1	D2 ag-1	D2 antagonist	D2 ag-2	D2 PAM-2	D3 arrestin ag	D2 ag-3
O=C1CC(c2ccccc2)Cc2[nH]c(=O)c(-c3nc(-c4ccc(Cl)c(Cl)c4)cs3)cc21 (stereo not drawn)	.	1	.	.	-6	.	.
O=C(NCCCN1CCCC1=O)c1ccc(NS(=O)(=O)c2ccc(F)cc2)cc1	-4	2	-4	4	4	-9%	-2%
CN(C)CCCNC(=O)c1cccc(-c2cnc3cccnn23)c1	-5	.	.	-4	.	.	.
Cc1ccccc1-c1ccc(/C=C2/SC(N3CCOCC3)=NC2=O)o1	?	73*	83*	49*	-34	-6%	?
Cn1c(=O)c2sccc2n2c(CCCC(=O)NCc3ccccc3)nnc12	.	0	.	.	.	.	.
COC(=O)c1[nH]c2cccc(OC)c2c1NC(=O)CCN1CCN(c2ccccc2OC)CC1	-13	53*	83*	4	-20	-8%	20%
COc1cc(Cl)c(NS(=O)(=O)c2ccc(-c3cnc(C4CC4)o3)cc2)c(OC)c1	.	2	.	.	-1	.	.
COCCCNC(=O)c1cc2c(=O)oc3ccc(C)cc3c2s1	.	0	.	.	14	.	.
C1=CC2CC1CC2CN1CCN(c2ccccc2)CC1 (stereo not drawn)	?	76*	77*	?	-28	7%	?
CC(C)(C)C(=O)N1CCc2cc(-c3csc(N)n3)ccc21	-14	0	-9	10	33*	.	.
CCN(CC)CCCC(C)Nc1c2ccc(Cl)cc2nc2ccc(OC)cc12 (stereo not drawn)	.	7	-1	.	1	.	.
CCOc1ccccc1N1CCN(Cc2cccc(OC)c2O)CC1	-2	45*	68*	13	-5	-12%	29%
O[C@@H]1CN(Cc2cccs2)[C@@H](c2ccccc2)C[C@H]1n1cc(C2CC2)nn1	.	.	.	0	.	.	.
COc1ccc(CC(=O)N/N=C(\C)c2cccc(NC(=O)C3CC3)c2)cc1	-18	-1	-3	-3	4	.	.
CCCCN(C)C(=O)c1ccc(Nc2nc(C(N)Cc3ccc(C(F)(F)F)cc3)cs2)nc1 (stereo not drawn)	-3	.	.	8	.	.	.
O=C(C1CCC(C(=O)N2CCc3ccccc32)CC1)N1CCc2ccccc21 (stereo not drawn)	-3	7	-3	-1	-30	.	.
Cc1ccc2c(c1)[nH]c1c(N3CCN(Cc4ccccc4)CC3)ncnc12	-32	1	-28	2	16	.	.
CN(C(=O)c1cccnc1)c1nnc(-c2ccccn2)s1	-6	3	16	-3	-3	.	.
COc1ccc(NC(=O)C(=O)NCCN2CCN(C(=O)c3cccs3)CC2)cc1	-18	14	44*	1	6	?	7%
Cc1ccc(NC(=O)[C@@H]2CCCN2S(=O)(=O)c2ccccc2F)cc1	2	1	-12	-2	1	.	.
CCCCN(CC)CCCNC(=S)Nc1ccc2nc(N3CCN(CC)CC3)cc(C)c2c1	-10	60*	41*	4	-28	?	15%
CCCC(=O)N1CCN(Cc2ccc3c(c2)OCO3)CC1	8	61*	-1	5	-32	-11%	10%
CCc1ccc(CN2CCN(C(=O)c3ccco3)CC2)cc1	?	80*	83*	78*	-18	5.6µM*	14µM*
COC(=O)c1ccc(C(=O)OC)c(NC(=S)N2CCN(c3ccccn3)CC2)c1	1	51*	15	1	-8	6%	2%
COc1cccc(C(=O)NC2CCN(CC(=O)NCc3ccccc3F)CC2)c1	-2	-1	11	-2	-2	.	.
COc1cc(CN2CCN(c3ccccc3F)CC2)c([N+](=O)[O-])cc1OC	-4	37*	11	0	-13	?	27%

High-throughput results deposited in PubChem by National Center for Advancing Translational Sciences (NCATS).
